Records with an inconclusive call do not appear. Calls of active or inactive are those of the source. Calls come from the whole dose curve; as a rule, active = well fitted inhibition curve with a large enough effect; inconclusive = small, poorly fitted or top-dose-only effect; inactive = flat fitted curve, though single readings scatter.
Assay: High Content Assay for Compounds that inhibit the Assembly of the Perinucleolar Compartment: PC3M Cytotoxicity
Details: PC3M cells, ATPLite luminescence viability, 24 h; series mostly up to 46.1 µM
From the text: High Content Assay for Compounds that inhibit the Assembly of the Perinucleolar Compartment
NIH Chemical Genomics Center [NCGC]
NIH Molecular Libraries Probe Centers Network [MLPCN]
Assay Submitter (PI): Sui Huang, Northwestern University, Feinberg School of Medicine, Cell and Molecular Biology, Chicago, Illinois.
The perinucleolar compartment (PNC) is a non-membrane-bound nuclear subdomain that is associated with but structurally distinct from the nucleolus. The PNC is a heritable trait, in which the number of PNCs per cell in daughter cells often mimics that of their mother cells. The PNC is heterogeneous in shape, is stable through interphase, disassembles during mitosis, and reassembles in early G1. The PNC is concentrated with newly synthesized RNA polymerase III (pol III) RNAs (MRP RNA, RNAse P H1 RNA, hY RNAs[hY1, 2, 5], Alu RNA, and SRP [7SL] RNA) and RNA binding proteins (nucleolin, PTB, CUG-BP, KSRP, Raver1, Raver2, and Rod).
Extensive in vitro studies have shown that the PNC is unique to tumor cells and preferentially forms in tumor cells derived from solid tissues. Examination of cancer cell lines from various origins and malignant capacities has shown that PNC prevalence correlates with the malignancy of tumors and has the potential to be developed as a pan-cancer prognostic marker.
Although the PNC is associated with a DNA locus and a handful of components have been identified, much remains to be investigated regarding the structure and function of the PNC and its mechanistic link to cancer. We have previously shown that PNC prevalence reduction is a valid strategy to identify compounds that can be used to study the structure and function of the PNC. It is necessary, however, to create a screening platform that is able to test a large number of compounds in an automated fashion. Here we report the development and robustness of an automated whole-cell phenotypic image-based screening assay that is capable of identifying such compounds.
We conducted a followup assay to measure the effect of the lead candidates on cell health by measuring ATP levels (ATPLite). The highly metastatic PC3M-GFP reporter cell line was used in this study.
1. Cells at a density of 75-90% confluency in T175 flasks were harvested using 7 ml TrypLE Express cell dissociation reagent. After dissociation (5 minutes room temperature incubation) 10 ml of complete media was added to the TrypLE/cell suspension. The liquid was transferred to a 50 ml Conical tube and cells were pelleted at 1000 RPM for 5 min. Supernatant was removed and cells were resuspended to a final density of 150-200 cells/ul in complete media.
2. Cells were plated in 5 ul volume (2000 cells/well) into 1536 well White solid bottom plates and allowed to recover and adhere at 37 C in a humidified 5% CO2 incubator for 4 hours.
3. After 4 hour incubation, compound libraries (23 nl of 12.5 uM in columns 5-48) were transferred to the plates in duplicate using a 1536 well pintool. Camptothecin positive control (59 uM final) was added to column 2 and 1:3 dilutions of camptothecin was added to column 3. DMSO negative controls were present in columns 1 and 4.
4. After a 24 hour incubation in the 37 C incubator, all wells were treated with 3 ul of ATPLite reagent using a multidrop combi dispenser (ThermoFisher). Bubbles that formed during dispensing were removed by spinning the plates for 1 minutre at 1500 RPM on a table top centrifuge.
5. Luminescencent signal was detected on a Viewlux CCD based imager (PerkinElmer) with a clear filter and a 30 second integration time.
The PC3M cell line stably expressing the PTB-GFP was provided by Sui Huang of Northwestern University. The media and cell culture reagents were purchased from Invitrogen (Carlsbad, CA), ATPLite came from PerkinElmer.

SMILES | Potency
COc1ccc(CN2CCC(C(=O)NCCc3ccc(OC)c(OC)c3)CC2)c(OC)c1 | inactive
COC(=O)c1ccc(CSc2ccccc2C)o1 | inactive
COc1cccc(CNc2cccc3cccnc23)c1O | inactive
C/C(N)=C(/C#N)C(=O)COC(=O)c1cc(C)n(-c2ccc(F)cc2)c1C | 12.6 µM (active)
O=C(N/N=C/c1ccccc1O)c1cccc(C(F)(F)F)c1 | 10 µM (active)
CN(C)c1ccc(N=Nc2ccccc2C(=O)OCC(=O)NC2CCCC2)cc1 | inactive
Cc1ccc(NC2=C/C(=N/S(=O)(=O)c3cccs3)c3ccccc3C2=O)cc1 | 14.1 µM (active)
Nc1cccc(-c2nc3ccc(N)cc3s2)c1 | 25.1 µM (active)
COc1ccc(-c2nc(NC(=O)c3n[nH]c(=O)c4ccccc34)sc2C)cc1 | 7.08 µM (active)
O=C(N/N=C/c1c(O)ccc2ccccc12)c1cccc(C(F)(F)F)c1 | 8.91 µM (active)
COc1ccccc1NC1=C(N2CCCCC2)C(=O)c2ccccc2C1=O | 7.94 µM (active)
O=c1[nH]cnc2c1C(c1ccccc1[N+](=O)[O-])c1c(nc[nH]c1=O)O2 | inactive
Cc1ccc(-n2cc(-c3ccccc3)c3c(NN4CCOCC4)ncnc32)cc1 | inactive
COc1ccc2nc3sc(C(=O)NCCCN4CCc5ccccc5C4)cc3cc2c1 | 31.6 µM (active)
CC(=O)c1ccc(-n2c(SCC(=O)c3c[nH]c4ccccc34)nc3ccccc3c2=O)cc1 | inactive
CCOC(=O)Cn1c(-c2nonc2NC(=O)c2ccccc2F)nc2ccccc21 | 4.47 µM (active)
O=C1C(=O)c2ccc(-c3ccccc3)cc2-c2ccccc21 | 15.8 µM (active)
CSc1nc(-c2ccc(C)cc2)nc(C(Cl)Cl)n1 | 31.6 µM (active)
CC(=O)Nc1cccc(Oc2ncnc3scc(-c4ccc(C)cc4)c23)c1 | inactive
Nc1ccc2c(c1)C(=O)C(=O)c1ccccc1-2 | 22.4 µM (active)

SMILES | Potency
Cc1cc(SC(C)C(=O)Nc2ncc(Cl)cc2Cl)nc2ccccc12 (stereo not given) | 11.2 µM (active)
C=CCN=c1scc(-c2ccccc2)n1/N=C/c1ccccn1 | 14.1 µM (active)
Cc1ccc(Cl)cc1N(CC(=O)N1CCCCCC1)S(C)(=O)=O | inactive
CN1c2ccccc2C(C)(C)C12CC(c1ccc(Cl)c(S(=O)(=O)N3CCCC3)c1)=NO2 (stereo not given) | 3.98 µM (active)
O=C(NCc1ccco1)C1CCN(Cc2ccc(F)cc2)CC1 | inactive
CCN=c1scc(-c2ccccc2)n1/N=C/c1ccccn1 | 10 µM (active)
O=C(Nc1cccnc1)c1cccs1 | inactive
COc1ccc(-c2csc(NC(=O)c3ccc(OCC(=O)N4CCOCC4)c(OC)c3)n2)cc1 | inactive
COc1cc(/C=N/NC(=O)c2ccc(CSc3nc4ccccc4[nH]3)cc2)cc(OC)c1OC | inactive
O=C(Nc1ccc(NC(=O)C2CC2)cn1)c1ccccc1Cl | 28.2 µM (active)
CCCSc1cc(N2CCN(C)CC2)nc(-c2ccc(OC)cc2)n1 | inactive
Cc1cccc(C)c1Nc1c(-c2ccc(N3CCOCC3)cc2)nc2ncccn12 | inactive
CC12CCC(C(=O)NC(c3ccccc3)c3ccccc3)(OC1=O)C2(C)C (stereo not given) | inactive
Cc1cccc(NC2=C/C(=N/S(=O)(=O)c3cccs3)c3ccccc3C2=O)c1 | 15.8 µM (active)
Cc1cc(C(=O)Cn2nnc3ccccc3c2=O)c(C)n1-c1ccccc1F | 7.94 µM (active)
O=S(=O)(Nc1cc(Sc2cccc3cccnc23)c(O)c2ccccc12)c1ccc(F)cc1 | 15.8 µM (active)
Cc1ccccc1C(=O)NNC(=S)Nc1cccc(C(F)(F)F)c1 | inactive
Cc1cc[n+](C2=C([O-])c3ccccc3C(=O)/C2=N\S(=O)(=O)c2cccs2)cc1C | 25.1 µM (active)
CC(=O)N(C)C1=C(N2CCOCC2)C(=O)c2ccccc2C1=O | 15.8 µM (active)
CCc1ccc(S(=O)(=O)/N=C2/C=C(Sc3ncn[nH]3)C(=O)c3ccccc32)cc1 | 35.5 µM (active)

Source: PubChem BioAssay AID2733 (National Center for Advancing Translational Sciences (NCATS), 2010)
